Assay [1] can be described thus: NCI Yeast Anticancer Drug Screen. Data for the rad50 strain (AID 155).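 Further: 0% = growth of vehicle-only cultures of the same strain.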 Particulars: S. cerevisiae rad50 strain growth inhibition, stronger effect = higher value. In a few lines: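 Readout: growth inhibition relative to vehicle-treated cultures. Compound exposure was carried out in a genetically defined yeast strain deficient in DNA damage repair.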
Assay [2] in a line: NCI Yeast Anticancer Drug Screen. Data for the mec2-1 strain (AID 157). Particulars: S. cerevisiae mec2-1 strain, stronger effect = higher value. In a few lines: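 Test agents were screened against the mec2-1 yeast strain, with defined DNA repair or cell cycle alteration. Growth was scored as inhibition against vehicle-only controls.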
The nature of assay [3]: NCI Yeast Anticancer Drug Screen. Data for the sgs1 mgt1 strain (AID 161).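 Further: 0% = growth of cultures given vehicle only.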 Particulars: S. cerevisiae sgs1 mgt1 strain, stronger effect = higher value. In a few lines:
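Genetically altered yeast, compound exposure, growth inhibition relative to vehicle.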

Assay [4] is described as follows: NCI Yeast Anticancer Drug Screen. Data for the cln2 rad14 strain (AID 165).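 Further: 0% = growth equal to vehicle treated cultures.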 Particulars: S. cerevisiae cln2 rad14 strain, stronger effect = higher value. In a few lines:
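Growth of compound-exposed yeast (cln2 rad14 genotype) measured and expressed as inhibition relative to vehicle.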

A short description of assay [5]: NCI Yeast Anticancer Drug Screen. Data for the bub3 strain (AID 167). Particulars: S. cerevisiae bub3 mutant strain, stronger effect = higher value. In a few lines: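 Readout: yeast growth inhibition, expressed relative to vehicle-only wells. The test organism is a mutant strain from a panel with lesions in DNA repair or checkpoint genes.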
A short description of assay [6]: NCI Yeast Anticancer Drug Screen. Data for the mlh1 rad18 strain (AID 175). Particulars: S. cerevisiae mlh1 rad18 strain growth inhibition, stronger effect = higher value. In a few lines: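 In this whole-cell yeast screen, a strain with altered DNA damage repair is challenged with compound, and its growth is measured against matched vehicle-treated controls.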
The mark [7] stands for this setting: at 5.0 µM (retest, dose inferred, filed as 0.5).
Setting [8] is: at 50.0 µM (retest, dose inferred, filed as 5.0).

Structures are written as SMILES. Compounds without any hit were thinned out: in the full panel of roughly 79,000, 15% have a hit. Unmarked numbers belong to inactive results. Calls of active or inactive are those of the source. No stated cut-off is given here; in the data, active means growth inhibition above about 70%; inactive means the rest.

Consider `O=[N+]([O-])/C=C/c1ccc([N+](=O)[O-])cc1`, for which the growth inhibition in assay [1] (setting [7]) was 96% (active); in assay [1] (setting [8]), 99% (active); in assay [2] (setting [7]), 81% (active); in assay [2] (setting [8]), 100% (active); in assay [3] (setting [7]), 99% (active); in assay [3] (setting [8]), 100% (active). For the same molecule, the growth inhibition in assay [4] (setting [7]) was 31%; in assay [4] (setting [8]), 99% (active); in assay [5] (setting [7]), 94% (active); in assay [5] (setting [8]), 100% (active); in assay [6] (setting [7]), 15%; in assay [6] (setting [8]), 99% (active).

On to `O=[N+]([O-])c1ccc(C2C3CC4C(OOC42)C3I)cc1` (stereo unspecified), for which the growth inhibition in assay [1] (setting [7]) was 0%; in assay [1] (setting [8]), 20%; in assay [1] (at 50.0 µM) it was 23.5%; in assay [3] (setting [7]) it was -4%; in assay [3] (setting [8]) it was 12%; in assay [3] (at 50.0 µM) it was 32.8%. In addition, the growth inhibition is -1% in assay [4] (setting [7]); -7% in assay [4] (setting [8]); -27.4% in assay [4] (at 50.0 µM); 28% in assay [5] (setting [7]); 98% (active) in assay [5] (setting [8]); 97.2% (active) in assay [5] (at 50.0 µM). Besides, the growth inhibition is 0% in assay [6] (setting [7]), 27% in assay [6] (setting [8]) and 31.4% in assay [6] (at 50.0 µM).

For `CC(=O)[CH-]C(C)=O.CC(=O)[CH-]C(C)=O.N=CC=N.[Sn+2]`, the growth inhibition in assay [1] (setting [7]) was 95% (active); in assay [1] (setting [8]) it was 98% (active); in assay [1] (at 50.0 µM), 88.2% (active); in assay [3] (setting [7]), 98% (active); in assay [3] (setting [8]), 99% (active); in assay [3] (at 50.0 µM) it was 94.2% (active). In addition, the growth inhibition in assay [4] (setting [7]) is 87% (active); in assay [4] (setting [8]), 97% (active); in assay [4] (at 50.0 µM) it was 93.5% (active); in assay [5] (setting [7]), 98% (active); in assay [5] (setting [8]), 99% (active); in assay [5] (at 50.0 µM), 93.3% (active).

Turning to `C[CH2][Sn]([CH2]C)([CH2]C)[CH2]C`, the growth inhibition in assay [1] (setting [7]) was 6%; in assay [1] (setting [8]), 54%; in assay [2] (setting [7]) it was 3%; in assay [2] (setting [8]) it was 22%; in assay [3] (setting [7]), -3%; in assay [3] (setting [8]) it was 58%. For the same molecule, the growth inhibition in assay [4] (setting [7]) was -6%; in assay [4] (setting [8]) it was 12%; in assay [5] (setting [7]), 0%; in assay [5] (setting [8]), 35%.

Turning to `O=C(CBr)c1ccncc1`, the growth inhibition in assay [1] (setting [7]) is 99% (active); in assay [1] (setting [8]), 99% (active); in assay [2] (setting [7]), 100% (active); in assay [2] (setting [8]), 100% (active); in assay [3] (setting [7]), 100% (active); in assay [3] (setting [8]), 99% (active). Moreover, the growth inhibition in assay [4] (setting [7]) is 99% (active); in assay [4] (setting [8]), 99% (active); in assay [5] (setting [7]), 100% (active); in assay [5] (setting [8]) it was 99% (active); in assay [6] (setting [7]), 95% (active); in assay [6] (setting [8]), 98% (active).

Take `CC(Cc1ccc2c(c1)OCO2)NN` (stereo unspecified): the growth inhibition in assay [1] (setting [7]) was -2%; in assay [1] (setting [8]) it was 37%; in assay [2] (setting [7]) it was -5%; in assay [2] (setting [8]), 6%; in assay [3] (setting [7]) it was -2%; in assay [3] (setting [8]), 59%. The growth inhibition in assay [4] (setting [7]) was -5%; in assay [4] (setting [8]), -8%; in assay [5] (setting [7]) it was 2%; in assay [5] (setting [8]), 34%; in assay [6] (setting [7]) it was -20%; in assay [6] (setting [8]), 16%.

For the molecule `O=[N+]([O-])c1cc(Cl)c(Cl)cc1[N+](=O)[O-]`, the growth inhibition is 83% (active) in assay [1] (setting [7]); 99% (active) in assay [1] (setting [8]); 16% in assay [2] (setting [7]); 99% (active) in assay [2] (setting [8]); 41% in assay [3] (setting [7]); 100% (active) in assay [3] (setting [8]). Besides, the growth inhibition in assay [4] (setting [7]) was -2%; in assay [4] (setting [8]) it was 99% (active); in assay [5] (setting [7]) it was 14%; in assay [5] (setting [8]), 99% (active); in assay [6] (setting [7]) it was -11%; in assay [6] (setting [8]), 98% (active).

Take `CCC1CC[N-]CC1.CCC1CC[N-]CC1.N#C[S-].N#C[S-].[Cd]`: the growth inhibition in assay [1] (setting [7]) is 26%; in assay [1] (setting [8]), 85% (active); in assay [2] (setting [7]) it was 16%; in assay [2] (setting [8]) it was 56%; in assay [3] (setting [7]), 11%; in assay [3] (setting [8]), 71% (active). For the same molecule, the growth inhibition is 4% in assay [4] (setting [7]); 54% in assay [4] (setting [8]); 5% in assay [5] (setting [7]); 42% in assay [5] (setting [8]); -16% in assay [6] (setting [7]); 57% in assay [6] (setting [8]).

For `O=C1C=C(Cl)C(=O)C(Cl)=C1`, the growth inhibition in assay [1] (setting [7]) was 15%; in assay [1] (setting [8]), 99% (active); in assay [1] (at 50.0 µM), 99.4% (active); in assay [3] (setting [7]) it was 7%; in assay [3] (setting [8]), 99% (active); in assay [3] (at 50.0 µM), 99.5% (active). Also, the growth inhibition is 0% in assay [4] (setting [7]); 95% (active) in assay [4] (setting [8]); 91.5% (active) in assay [4] (at 50.0 µM); 10% in assay [5] (setting [7]); 99% (active) in assay [5] (setting [8]); 99.3% (active) in assay [5] (at 50.0 µM). Besides, the growth inhibition in assay [6] (setting [7]) was 20%; in assay [6] (setting [8]), 99% (active); in assay [6] (at 50.0 µM), 99.4% (active).

`CC/C(=C\c1ccccc1)[N+](=O)[O-]`: the growth inhibition was 64% in assay [1] (setting [7]); 99% (active) in assay [1] (setting [8]); 11% in assay [2] (setting [7]); 100% (active) in assay [2] (setting [8]); 25% in assay [3] (setting [7]); 100% (active) in assay [3] (setting [8]). For the same molecule, the growth inhibition in assay [4] (setting [7]) is 14%; in assay [4] (setting [8]), 99% (active); in assay [5] (setting [7]), 28%; in assay [5] (setting [8]), 100% (active); in assay [6] (setting [7]) it was -13%; in assay [6] (setting [8]) it was 98% (active).

`CNP1(=O)OC(c2ccccc2)=CCN1CCCl` (stereo unspecified): the growth inhibition in assay [1] (setting [7]) is 3%; in assay [1] (setting [8]) it was -1%; in assay [1] (at 50.0 µM), 76.3% (active); in assay [3] (setting [7]) it was 5%; in assay [3] (setting [8]) it was -1%; in assay [3] (at 50.0 µM), 58.8%. In addition, the growth inhibition is 0% in assay [4] (setting [7]); 6% in assay [4] (setting [8]); -30.3% in assay [4] (at 50.0 µM); 0% in assay [5] (setting [7]); -2% in assay [5] (setting [8]); 23.9% in assay [5] (at 50.0 µM). Also, the growth inhibition in assay [6] (setting [7]) is 0%; in assay [6] (setting [8]), 5%; in assay [6] (at 50.0 µM), 71.2% (active).

For the molecule `CC1CCN(C(CC(=O)c2ccccc2)C(=O)c2ccccc2)CC1` (stereo unspecified), the growth inhibition in assay [1] (setting [7]) was 20%; in assay [1] (setting [8]), 99% (active); in assay [2] (setting [7]), 7%; in assay [2] (setting [8]), 100% (active); in assay [3] (setting [7]) it was 21%; in assay [3] (setting [8]), 99% (active). For the same molecule, the growth inhibition in assay [4] (setting [7]) was 9%; in assay [4] (setting [8]) it was 99% (active); in assay [5] (setting [7]), 13%; in assay [5] (setting [8]), 100% (active); in assay [6] (setting [7]), -2%; in assay [6] (setting [8]), 98% (active).

As for `C/C(=N\NC(=S)N1CC2CCC(CC2)C1)c1nccs1`, the growth inhibition in assay [1] (setting [7]) was 89% (active); in assay [1] (setting [8]), 98% (active); in assay [2] (setting [7]), 77% (active); in assay [2] (setting [8]) it was 99% (active); in assay [3] (setting [7]), 92% (active); in assay [3] (setting [8]), 99% (active). Also, the growth inhibition is 87% (active) in assay [3] (at 50.0 µM); 86% (active) in assay [4] (setting [7]); 98% (active) in assay [4] (setting [8]); 87.2% (active) in assay [4] (at 50.0 µM); 95% (active) in assay [5] (setting [7]); 99% (active) in assay [5] (setting [8]). Also, the growth inhibition in assay [5] (at 50.0 µM) is 86.5% (active); in assay [6] (setting [7]), 95% (active); in assay [6] (setting [8]), 98% (active).

These data come from PubChem BioAssay (NCI).
